Screens (PubChem BioAssay)
IL-1B inflam inh – inhibitors of inflammasome signaling (IL-1 beta secretion); activity change, % at 57.5 µM; AID 743279; THP-1 LPS/ATP IL-1B secretion, AlphaLISA, 16 h; hits give low values; 360,000 compounds, 4.7% hits; in the data active means activity change below about -50%; inconclusive means mostly about -30% to -49%
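Secreted IL-1B measured by AlphaLISA bead assay after 16 h compound exposure of THP-1 cells; compounds (final up to 57.5 uM) added 1 h before LPS (250 ng/mL) and ATP (1.25 mM) stimulation; lower signal means less secretion.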
TDP1 inh – inhibitors of human tyrosyl-DNA phosphodiesterase TDP1 | 350,000 compounds, 0.28% hits | recombinant TDP1, AlphaScreen DNA substrate cleavage | Q9NUW8 | Potency, µM (top dose mostly 130 µM), usual class: inhibitors; further: nearly all actives have a fitted effect of over 40% in size
Target sequence (Q9NUW8 whole entry, looked up): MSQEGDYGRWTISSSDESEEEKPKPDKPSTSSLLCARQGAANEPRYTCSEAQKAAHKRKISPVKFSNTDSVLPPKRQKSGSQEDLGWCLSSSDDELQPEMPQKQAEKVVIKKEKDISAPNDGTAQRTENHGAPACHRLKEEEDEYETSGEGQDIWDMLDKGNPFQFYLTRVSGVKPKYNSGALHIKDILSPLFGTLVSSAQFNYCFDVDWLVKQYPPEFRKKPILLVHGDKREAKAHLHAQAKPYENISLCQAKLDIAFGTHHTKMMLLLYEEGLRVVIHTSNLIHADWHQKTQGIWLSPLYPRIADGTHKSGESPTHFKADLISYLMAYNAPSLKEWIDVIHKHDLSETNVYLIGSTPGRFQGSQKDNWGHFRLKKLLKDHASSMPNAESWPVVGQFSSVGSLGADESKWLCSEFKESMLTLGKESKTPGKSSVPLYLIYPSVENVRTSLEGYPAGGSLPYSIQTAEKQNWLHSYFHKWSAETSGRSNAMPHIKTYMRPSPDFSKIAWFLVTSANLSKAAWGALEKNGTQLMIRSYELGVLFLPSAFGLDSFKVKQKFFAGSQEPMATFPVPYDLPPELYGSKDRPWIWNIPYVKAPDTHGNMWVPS
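Tdp1 1 nM final; 15 min RT w/ cpd; substrate 15 nM, 5 min; beads 10 ug/ml, 10 min; AlphaScreen read. Neg ctrl: no enzyme.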
TGFb SMAD3 inh – TGF-b pathway inhibition | HepG2 CAGA-GFP TGF-b/SMAD3 reporter, GFP fluorescence, 18 h; TGF-beta stimulated, 500 pg/mL final | Potency, µM (series often up to 46.1 µM), actives largely listed as inhibitors | 410,000 compounds, 1.2% hits | AID 588855; further: nearly all actives have a fitted effect of over 65% in size
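First, reporter cells (HEPG2 CAGA-GFP) rested 2 h at 37 degrees C. Next, compounds were pinned in and TGF-beta added to 500 pg/mL final. After 18 h, GFP was imaged per cell and summed per well.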
DT40 TDP1 CPT – DT40-hTDP1 cell growth loss with CPT; AID 686979; chicken DT40 Tdp1-/-;hTDP1 cells + 20 nM CPT, ATP luminescence, 48 h; Potency, µM (titrated, usually from 46.2 µM), actives largely listed as inhibitors; 420,000 compounds, 12% hits; further: nearly all actives have a fitted effect of over 55% in size
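Chicken DT40 Tdp1-/- cells stably complemented with human TDP1 were seeded at 400 cells/well in medium containing 20 nM camptothecin, exposed to pin-transferred compounds, and grown at 37 °C for at least 48 hr. Viability was read as ATP luminescence.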
TDP1 cell noCPT – qHTS for Inhibitors of human tyrosyl-DNA phosphodiesterase 1 (TDP1): qHTS in cells in absence of CPT; 420,000 compounds, 15% hits; DT40 Tdp1-/- hTDP1 cells, no CPT, ATP luminescence, 48 h; Potency, µM (titrated, usually from 46.2 µM), usual class: inhibitors; further: nearly all actives have a fitted effect of over 55% in size
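Compound effects on proliferation are scored in DT40 Tdp1-/-;hTDP1 cells in the absence of CPT. ATP levels (CellTiter-Glo luminescence) are recorded after a ≥48 hr, 37 °C incubation.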
HepG2 tox – HepG2 cytotoxicity, counter-screen for TGF-b inhibitors | Potency, µM (doses to about 46.1 µM), usual class: cytotoxic | HepG2 CAGA-GFP viability, ATP luminescence, 18 h | 410,000 compounds, 0.76% hits
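CellTiter-Glo luminescence gave cytotoxicity after 18 hours at 37 degrees C. The cells were HepG2 CAGA-GFP in 1% FBS DMEM, stimulated with 500 pg/mL TGF-beta after compound addition. %Activity was normalised to no-cell wells (complete cell-killing) and DMSO (no toxicity), and curves were fitted and classified.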
Each line names hits and unclear results; the compound was inactive in the other large screens. Shown are actives, neighbours in structure and some others; about 18% of the full set was active somewhere. Unless noted, the call rests on the fitted dose curve; in most records, active means well fitted curve in the direction sought with a large enough effect; inconclusive means small, poorly fitted or top-dose-only effect, or another doubt; inactive means no such curve, though single readings can be large; an effect the other way counts as inactive or inconclusive.

COc1ccccc1/C=C1\SC(N2CCC(C)CC2)=NC1=O	IL-1B inflam inh inconclusive, DT40 TDP1 CPT inconclusive, TDP1 cell noCPT 23µM (no result: TDP1 inh)
Cc1ccc(NC(=O)CSC2=NN3CCCC(=O)N=C3S2)cc1Cl	DT40 TDP1 CPT inconclusive, TDP1 cell noCPT 21µM
Cc1cn2cc(CNC(=O)CN3Cc4ccccc4OC(c4ccccc4F)C3)nc2s1 (centres undefined)	TDP1 cell noCPT inconclusive (no result: IL-1B inflam inh, TDP1 inh, TGFb SMAD3 inh, HepG2 tox)
Cc1oc(-c2ccccc2Cl)nc1CS(=O)(=O)CC(=O)NCCN1CCOCC1	none (no result: TDP1 inh)
Cc1ccc(CSC2=Nc3ccccc3C3=NC(CCC(=O)NC4CCCCC4)C(=O)N23)cc1 (centres undefined)	DT40 TDP1 CPT 23µM, TDP1 cell noCPT inconclusive (no result: IL-1B inflam inh)
Cc1cccc2nc(CSc3nnc4ccccn34)cn12	none
CCN(CC)/[N+]([O-])=N/Oc1ccc([N+](=O)[O-])cc1[N+](=O)[O-]	none (no result: IL-1B inflam inh, TDP1 inh, DT40 TDP1 CPT, TDP1 cell noCPT)
CC(=O)c1c(C)oc2ccc(N(C(C)=O)S(=O)(=O)c3ccc(Br)cc3)cc12	TGFb SMAD3 inh inconclusive, DT40 TDP1 CPT inconclusive, TDP1 cell noCPT inconclusive (no result: TDP1 inh)
CC(=O)c1ccc(N2CCN(C(=O)CCS(=O)(=O)c3ccc4c(c3)CCN4C(C)=O)CC2)cc1	DT40 TDP1 CPT 21µM, TDP1 cell noCPT inconclusive
O=C(Nc1ccc(Cc2ccncc2)cc1)c1ccc([N+](=O)[O-])o1	IL-1B inflam inh -96, TGFb SMAD3 inh 16µM, DT40 TDP1 CPT inconclusive, TDP1 cell noCPT inconclusive
CCCCC(=O)N(C)c1c(CC)nc2c(OCc3ccc(C(F)(F)F)cc3)cccn12	IL-1B inflam inh inconclusive, TGFb SMAD3 inh inconclusive, DT40 TDP1 CPT inconclusive, TDP1 cell noCPT inconclusive (no result: TDP1 inh)
COC(=O)c1[nH]c2c(c1C)C(=O)CC(c1ccc(OC)c(OC)c1)C2 (centres undefined)	DT40 TDP1 CPT inconclusive (no result: TDP1 inh)
CCOc1ccc(C(O)(c2ccccc2OC)C(CN2CCCC2)c2ccccc2)cc1 (centres undefined)	IL-1B inflam inh inconclusive, TGFb SMAD3 inh inconclusive, DT40 TDP1 CPT 12µM, TDP1 cell noCPT 8.2µM
O=c1c2ccccc2c(C=NCCCN2CCOCC2)c(O)n1Cc1ccc2c(c1)OCO2	IL-1B inflam inh inconclusive, TDP1 cell noCPT inconclusive
O=c1[nH]c2ccccc2n1C1=CCCC1	TDP1 cell noCPT inconclusive
CC(=O)Nc1ccc(C(=O)N/N=C/c2ccccc2OC(=O)c2ccc(Cl)cc2)cc1	TGFb SMAD3 inh inconclusive, DT40 TDP1 CPT 9.2µM, TDP1 cell noCPT 10µM
CCOc1ccc(-c2cc3nc(C4CCN(C(=O)OC(C)(C)C)CC4)c(C(=O)Nc4cc(OC)ccc4OC)cn3n2)cc1	DT40 TDP1 CPT inconclusive, TDP1 cell noCPT inconclusive (no result: IL-1B inflam inh)
C=CCOn1c(-n2nc(C)cc2C)nc2ccccc2c1=O	none (no result: TDP1 inh)
COc1ccccc1-c1oc2ccccc2c1C#CCCO	TDP1 cell noCPT inconclusive
O=C(NCCC1=CCCCC1)C1CCC(CNc2nc(=S)[nH]c3ccccc23)CC1 (centres undefined)	TGFb SMAD3 inh inconclusive, DT40 TDP1 CPT inconclusive, TDP1 cell noCPT 16µM
Cc1cccc(C(=O)N[C@H](C(=O)Nc2ccc(C)c(S(=O)(=O)N3CCOCC3)c2)C(C)C)c1	TGFb SMAD3 inh inconclusive, DT40 TDP1 CPT inconclusive, TDP1 cell noCPT inconclusive
CCc1ccc2[nH]c3nc(SCC(=O)NNC(=O)c4ccc(C(C)(C)C)cc4)nnc3c2c1	IL-1B inflam inh -59, DT40 TDP1 CPT 21µM, TDP1 cell noCPT 16µM
Cc1cc(C)c([N+](=O)[O-])cc1-c1ccc(/C=N/c2c(-c3ccco3)nc3ccccn23)o1	DT40 TDP1 CPT 15µM, TDP1 cell noCPT 15µM
C[C@H](c1ccccc1)N1C[C@@H](COCc2ccccc2)Oc2cc(N3CCC[C@H]3CO)ccc2S1(=O)=O	DT40 TDP1 CPT inconclusive, TDP1 cell noCPT 18µM (no result: TDP1 inh, TGFb SMAD3 inh, HepG2 tox)
CC(=O)N1c2c(cc(Br)cc2S(=O)(=O)N2CCN(c3ccccc3F)CC2)CC1C (centres undefined)	TDP1 cell noCPT inconclusive
O=C(NCCc1csc(-c2cccnc2)n1)c1ccccc1	none
Cc1ccc(C)c(CS(=O)(=O)c2cn(CC(=O)N3CCCCC3)c3ccccc23)c1	none
O=C(CN1C(=O)NC(Cc2ccccc2)C1=O)Nc1ccc(F)c(F)c1F (centres undefined)	none
CCN(CC)S(=O)(=O)c1ccc(N2CCN(c3ccccc3O)CC2)nc1	DT40 TDP1 CPT inconclusive, TDP1 cell noCPT 21µM (no result: TDP1 inh)
COc1ccc(C(=O)NC(C(=O)NCc2ccccn2)C(C)C)cc1 (centres undefined)	none
O=C(C1CCCN(S(=O)(=O)c2cccc3cccnc23)C1)N1CCN(c2ccc(F)cc2)CC1 (centres undefined)	DT40 TDP1 CPT 23µM, TDP1 cell noCPT inconclusive
CCOC(=O)N1CCN(S(=O)(=O)c2ccc3c(c2)SC(C)C(=O)N3)CC1 (centres undefined)	TGFb SMAD3 inh inconclusive, DT40 TDP1 CPT 13µM, TDP1 cell noCPT 9.2µM
COc1ccc(-c2cc3nc(C4CCN(C(=O)OC(C)(C)C)CC4)c(C(=O)Nc4cc(C)cc(C)c4)cn3n2)cc1	DT40 TDP1 CPT inconclusive, TDP1 cell noCPT 16µM (no result: IL-1B inflam inh)
Cc1ccc(C(=O)NNC(=O)CSc2nc(N)cc(N)n2)cc1	DT40 TDP1 CPT inconclusive
O=C(c1ccc(S(=O)(=O)N2CCCC2)cc1)N1CCN(c2ccccc2)CC1	none (no result: TDP1 inh)
CCN1C(=O)C(CC(=O)Nc2ccc(OC)cc2)N(CCc2ccc(OC)cc2)C1=S (centres undefined)	IL-1B inflam inh -86.3, TGFb SMAD3 inh inconclusive, DT40 TDP1 CPT inconclusive, TDP1 cell noCPT inconclusive
CCOc1ccccc1C(=O)Nc1cc2c(cc1N1CCCCC1)n(C)c(=O)n2C	DT40 TDP1 CPT 15µM, TDP1 cell noCPT 18µM (no result: IL-1B inflam inh)
CCc1cc(C(=O)NCCN2Cc3ccccc3OC(c3ccsc3)C2)n(C)n1 (centres undefined)	DT40 TDP1 CPT inconclusive, TDP1 cell noCPT 21µM (no result: IL-1B inflam inh, TDP1 inh, TGFb SMAD3 inh, HepG2 tox)
CC(=O)NC(CC(=O)OCC(=O)Nc1ccc2c(c1)OCO2)c1ccccc1 (centres undefined)	none
Cn1c(=O)c2c(nc(CN3CCC(C(N)=O)CC3)n2CCCc2ccccc2)n(C)c1=O	TDP1 cell noCPT inconclusive
CCOC(=O)N1CCN(C(=O)COC(=O)c2ccc(Cl)nc2)CC1	none
Cc1no[n+]([O-])c1COc1ccc(/C=C2\NC(=S)NC2=O)cc1	IL-1B inflam inh -53
CCOC(=O)CNC(=O)CNC(=O)c1ccc(OC(C)C)cc1	none (no result: TDP1 inh)
NNC(=O)CN1CCN(c2ncc(C(F)(F)F)cc2Cl)CC1	none
CCCCN(CC)S(=O)(=O)c1ccc(C(=O)Nc2nnc(-c3ccccc3Cl)o2)cc1	none (no result: IL-1B inflam inh, TGFb SMAD3 inh, DT40 TDP1 CPT, TDP1 cell noCPT, HepG2 tox)
